Assay [1] has as its system Human papillomavirus type 1a protein E7 (residues 44-93). Briefly: small molecules binding HPV E7 44-93 – biochemical, small-molecule microarray, residues 44-93, 635 nm fluorescence, primary screen (AID 1108).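 Also: E7 fragment applied at 1 µg/mL in TBST for 1 h at 4 C; score combines spot fluorescence with its signal to noise ratio.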 To be noted: fluorescence 635 nm, higher = more signal.
Assay [2] is described as follows: hepatitis C replication reporter changes, two-sided – Huh7 cells, luciferase reporter, HCV replication inhibitor project, primary screen (AID 1109).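 Also: huh7 hepatoma cells harbouring a luciferase neomycin HCV replicon reporter; luciferase luminescence as measure of HCV replicon replication; test concentration not given here.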 The settings on record: Huh7 HCV replicon luciferase reporter, 48 h; higher = more signal. (In general: In a reporter assay the amount or activity of a reporter protein is the signal.)
For assay [3], the target named is Left-right determination factor 2 (Homo sapiens) (UniProt O00292). Briefly: small molecules binding LEFTY2 protein – biochemical, small-molecule microarray, 635 nm fluorescence scan, primary screen (AID 1110). To be noted: higher = more signal.
Chain of Left-right determination factor 2 (Homo sapiens) (O00292 whole entry, looked up): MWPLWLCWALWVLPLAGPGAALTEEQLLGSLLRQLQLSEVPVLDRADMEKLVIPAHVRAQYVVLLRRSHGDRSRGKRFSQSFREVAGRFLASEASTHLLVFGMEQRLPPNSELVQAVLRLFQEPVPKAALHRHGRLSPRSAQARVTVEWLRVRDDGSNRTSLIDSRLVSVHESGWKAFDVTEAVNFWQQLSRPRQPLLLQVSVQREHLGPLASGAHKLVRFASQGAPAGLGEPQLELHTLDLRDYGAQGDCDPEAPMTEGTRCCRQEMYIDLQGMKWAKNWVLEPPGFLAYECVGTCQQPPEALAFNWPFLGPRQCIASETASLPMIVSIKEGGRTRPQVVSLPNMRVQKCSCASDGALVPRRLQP
Assay [4] deals with Calmodulin-1 (Homo sapiens) (UniProt P0DP23). Briefly: small molecules binding calmodulin-1 with EGTA – biochemical, small-molecule microarray, Cy5-labelled CALM1, profiling panel (AID 1111).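 Also: labelled calmodulin applied in Tris saline Tween buffer holding calcium plus EGTA and DTT.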 The settings on record: Cy5-CALM1 binding fluorescence, higher = more signal.
For assay [5] the target is unchanged. Briefly: small molecules binding Ca-loaded calmodulin-1 – biochemical, small-molecule microarray, Cy5-labelled CALM1, plus calcium, artefact control for SMM control-protein annotation, profiling panel (AID 1112).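 Also: score merges spot fluorescence with signal to noise from triplicate slides.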 The settings on record: Cy5-CALM1 binding fluorescence, higher = more signal.
The nature of assay [6]: probe aWnt5a binding to arrayed compounds – biochemical, biotinylated probe, 635/667 nm fluorescence, primary screen (AID 1113).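 Also: score merges 667 nm fluorescence intensity with signal-to-noise per printed feature.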 To be noted: small-molecule microarray, higher = more signal.
A short description of assay [7]: probe aShh binding to arrayed compounds – biochemical, biotinylated probe, 635/667 nm fluorescence, primary screen (AID 1114).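 Also: probe is biotin-labelled aShh protein from a stem cell growth factor screen; measures binding of labelled protein to compounds printed on the slide; score merges feature fluorescence at 667 nm with signal-to-noise.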 To be noted: small-molecule microarray, higher = more signal.
Assay [8] in a line: probe aNog binding to arrayed compounds – biochemical, biotinylated probe, 635/667 nm fluorescence, primary screen (AID 1115).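 Also: probe is biotinylated aNog protein used at 0.15 µg/mL for 1 h at 4 C; z-score combines 667 nm fluorescence of each spot with its signal to noise.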 The settings on record: small-molecule microarray, higher = more signal.
Assay [9] has as its target Torsin-1A-interacting protein 1 (Homo sapiens) (UniProt Q5JTV8). As to the kind of experiment: compound microarray binding of lysate hLAP1 – cell lysate, small-molecule microarray, COS7 lysate, 635/667 nm fluorescence, primary screen (AID 1116). To be noted: 635 nm fluorescence, higher = more signal.
Assay [10] concerns the target Alpha-bungarotoxin (Bungarus multicinctus) (UniProt P60615). Briefly: compounds binding labelled alpha-BTX control protein – biochemical, small-molecule microarray, Alexa647 label, 635/667 nm fluorescence, artefact control for SMM control protein annotation, profiling panel (AID 1117). To be noted: alpha-BTX-A647 binding fluorescence, higher = more signal.

Structures are written as SMILES.

Chain of Alpha-bungarotoxin (Bungarus multicinctus) (P60615 whole entry, looked up): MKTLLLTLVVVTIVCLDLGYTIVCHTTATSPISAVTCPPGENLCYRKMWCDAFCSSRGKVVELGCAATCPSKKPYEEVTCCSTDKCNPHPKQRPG
Chain of Torsin-1A-interacting protein 1 (Homo sapiens) (Q5JTV8 whole entry, looked up): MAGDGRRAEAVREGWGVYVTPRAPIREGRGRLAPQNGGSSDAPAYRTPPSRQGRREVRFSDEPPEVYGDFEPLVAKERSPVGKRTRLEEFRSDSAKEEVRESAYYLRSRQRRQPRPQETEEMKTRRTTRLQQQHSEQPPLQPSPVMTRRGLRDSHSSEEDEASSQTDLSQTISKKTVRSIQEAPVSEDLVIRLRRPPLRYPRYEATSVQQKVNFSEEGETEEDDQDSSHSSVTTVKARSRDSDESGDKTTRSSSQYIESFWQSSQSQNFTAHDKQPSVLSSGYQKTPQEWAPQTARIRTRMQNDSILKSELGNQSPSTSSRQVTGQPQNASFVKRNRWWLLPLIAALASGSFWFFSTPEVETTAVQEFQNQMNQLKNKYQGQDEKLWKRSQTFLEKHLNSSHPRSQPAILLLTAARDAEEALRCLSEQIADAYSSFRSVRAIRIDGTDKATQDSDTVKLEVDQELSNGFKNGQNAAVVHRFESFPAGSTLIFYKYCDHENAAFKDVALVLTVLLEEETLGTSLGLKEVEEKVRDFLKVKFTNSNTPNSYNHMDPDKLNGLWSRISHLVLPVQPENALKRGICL

Take `COC(=O)[C@@]1(Cc2ccc(F)cc2)[C@H]2c3cc(C(=O)N(C)C)n(Cc4ccccc4)c3C[C@H]2CN1C(=O)c1ccccc1`: the composite z-score in assay [1] is 1.35; in [3], -0.496; in [4], 1.11; in assay [5], 0.363; in assay [6] it was -0.0977; in assay [7], 1.17. Further, the composite z-score was 1.59 in assay [8], -0.3 in assay [9] and 2.56 in [10]. For the same molecule, the z-score in assay [2] was 0.185.

For the molecule `COC(=O)[C@@]1(Cc2ccc(OC)cc2)[C@H]2c3cc(C(=O)N(C)C)n(Cc4ccc(S(C)(=O)=O)cc4)c3C[C@H]2CN1C(=O)c1ccccc1`, the composite z-score is 1.41 in [1]; -0.0612 in assay [3]; 1.36 in [4]; 0.798 in assay [5]; -0.242 in assay [6]; -0.405 in assay [7]. Also, the composite z-score is -0.21 in assay [8], 1.28 in assay [9] and -0.0416 in [10]. Moreover, the z-score in assay [2] was -1.63.

In the case of `C=CCC(OC(C)=O)[C@@H]1[C@@H](N(Cc2ccc(-c3cccc(C(F)(F)F)c3)o2)C(=O)c2ccc(C)cc2)c2cc(OCCCO)ccc2N1C(=O)Cc1ccc2ccccc2c1` (stereo not given in full), the composite z-score in assay [1] was -0.312; in assay [3] it was -0.628; in assay [4], -0.424; in assay [5] it was -0.352; in assay [6], -0.0704; in [7], -0.237. In addition, the results for the composite z-score in assay [8], in [9] and in assay [10] were -0.122, -0.127 and 0.236, respectively. The molecule also came in with a z-score in assay [2] of 0.237.

For `COc1cc(C(O)C2C=CC3C(=O)NC(=O)C3N2Nc2ccccn2)cc(OC)c1OC` (stereo not given), the composite z-score in assay [1] was 1.04; in assay [3], 0.0534; in assay [4], -0.0338; in assay [5] it was -0.62; in assay [6] it was -0.128; in [7] it was -0.243. Also, the results for the composite z-score in assay [8], in [9] and in assay [10] were 0.416, 0.531 and -0.0198, respectively. In assay [2], this molecule showed a z-score of -0.178.

On to `COc1ccc(-c2cc3c(c(-c4ccc(Oc5ccccc5)cc4)n2)[Si](C(C)C)(C(C)C)OC3)cn1`, for which the composite z-score is -0.419 in [1]; -0.123 in assay [3]; -0.266 in [4]; 0.211 in [5]; -0.206 in [6]; -0.0553 in assay [7]. Besides, the composite z-score in [8] is -0.224; in assay [9], -0.286; in [10], 0.199. In assay [2], this molecule showed a z-score of -1.15.

On to `COc1cc2c(cc1OC)CN(C(=O)[C@H]1[C@@H]3C(=O)O[C@@H](c4ccccc4)[C@@H](c4ccccc4)N3[C@@H](c3ccc(O)cc3)[C@]13C(=O)Nc1ccc(C#CCCO)cc13)CC2`, for which the composite z-score in [1] is 1.4; in assay [3] it was -0.0265; in assay [4], 0.382; in assay [5], 0.0412; in assay [6] it was -0.0403; in [7], -0.0553. Besides, the composite z-score in assay [8] was -0.472; in [9], 0.469; in [10] it was 1.04. Further, the z-score in assay [2] was -0.838.

Consider `C=CC1(C(=O)OC)CC=C(C(=O)OC)CC1` (stereo not given), for which the composite z-score is 1.1 in assay [1]; 1.24 in assay [3]; 0.887 in assay [4]; 0.234 in [5]; -0.141 in [6]; 1.1 in assay [7]. In addition, the composite z-score in assay [8] was -0.0689; in assay [9], 1.1; in assay [10], 0.605. Further, the z-score in [2] is -0.928.

For `COCCCNC(=O)[C@@H]1c2ccccc2C(=O)N(Cc2ccccc2Cl)[C@H]1c1ccc(CO)cc1`, the composite z-score was 0.867 in [1]; 0.67 in [3]; -0.48 in assay [4]; -0.613 in assay [5]; -0.0792 in assay [6]; 0.0684 in assay [7]. Also, the figures for the composite z-score in assay [8], in assay [9] and in assay [10] were -0.382, 1.51 and -0.195, respectively. For the same molecule, in [2], the z-score came out at 0.318.

As to `O=C1N[C@@H](Cc2ccccc2)C(=O)N2[C@@H]1C[C@@H](C(=O)O)[C@H]2c1cccc(OCCO)c1`, the composite z-score is 1.3 in [1]; 0.941 in [3]; -0.657 in [4]; 0.465 in assay [5]; -0.176 in assay [6]; -0.243 in assay [7]. Also, the composite z-score in assay [8] is -0.199; in [9], 0.49; in assay [10] it was 1.14. The z-score in [2] came out at 2.89.

Turning to `CC(=O)n1cc(C(O)C2C=CC3C(=O)N(c4ccccc4)C(=O)C3N2Nc2ccc([N+](=O)[O-])cc2)c2ccccc21` (stereo not given), the composite z-score is 0.275 in [1]; -0.712 in assay [3]; 1.73 in assay [4]; 0.571 in assay [5]; -0.0459 in [6]; -0.0243 in assay [7]. The values for the composite z-score in assay [8], in [9] and in [10] were 0.576, 1.87 and 1.7, respectively. In addition, the z-score in [2] is -0.0176.

In the case of `N#Cc1ccc(NN2C(C(O)C(c3ccccc3)c3ccccc3)C=CC3C(=O)N(c4ccccc4)C(=O)C32)cc1` (stereo not given), the composite z-score in assay [1] was 1.46; in [3] it was 0.0908; in assay [4] it was 1.87; in [5], 0.609; in assay [6], 0.0768; in assay [7] it was 0.392. Besides, the composite z-score in assay [8] turned out to be 1.72; in assay [9], 0.307; in [10], 1.91. Further, the z-score in assay [2] was -0.734.

The record behind these values is PubChem BioAssay.
